Compound activity deposited in PubChem by National Center for Advancing Translational Sciences (NCATS).
BLM inh: Bloom syndrome helicase (human) inhibition; Potency, µM (highest dose often 56.1 µM), without a hit: top-dose activity change, negative = inhibition, actives largely listed as inhibitors; hit rate 0.2% among 350,000; recombinant BLM DNA unwinding, fluorescence dequenching; P54132;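 further: plate controls were vehicle for no effect and no enzyme for full effect; nearly all actives have a fitted effect of over 35% in size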
APEX1 inh: APE1 (human) endonuclease inhibition | recombinant APE1, TAMRA/BHQ-2 abasic DNA cleavage fluorescence | AID 2517 | P27695 | Potency, µM (highest dose often 65.8 µM), without a hit: at the top dose activity change, negative = inhibition, actives largely listed as inhibitors | hit rate 0.35% among 350,000;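 further: plate controls were vehicle for no effect and reference inhibitor for full effect; nearly all actives have a fitted effect of over 55% in size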
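APE1 at 0.75 nM final was preincubated with compound 15 min at room temperature, then 50 nM double-stranded THF abasic-site substrate (5'-TAMRA/3'-BHQ-2) was added. Fluorescence (ex 525/em 598 nm) was read kinetically; third-minus-first read gave activity.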
JMJD2E inh: JMJD2E (human) inhibition. JMJD2E catalytic domain, FDH-coupled NADH fluorescence (FDH is formaldehyde dehydrogenase). B2RXH2. Potency, µM (series often up to 57.1 µM), without a hit: top-dose activity change, negative = inhibition, usual class: inhibitors. hit rate 1.6% among 230,000; active means well fitted inhibition curve with a large enough effect, not every such curve was filed as active; inconclusive means small, poorly fitted or top-dose-only effect, or another doubt; inactive means no such curve, though single readings can be large or run the other way;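 further: 0% = wells with enzyme and -100% = buffer wells without enzyme; nearly all actives have a fitted effect of over 50% in size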
RECQ1 inh: blocks DNA unwinding by human RECQ1 | AID 2549 | hit rate 0.54% among 240,000 | P46063 | Potency, µM (doses to about 57.3 µM), inactives show at the top dose activity, negative = inhibition, actives largely listed as inhibitors | RECQ1 DNA unwinding, red fluorescence kinetic read;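 further: plate controls were vehicle for no effect and no enzyme for full effect; nearly all actives have a fitted effect of over 30% in size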
Target sequence (P46063 whole entry, looked up): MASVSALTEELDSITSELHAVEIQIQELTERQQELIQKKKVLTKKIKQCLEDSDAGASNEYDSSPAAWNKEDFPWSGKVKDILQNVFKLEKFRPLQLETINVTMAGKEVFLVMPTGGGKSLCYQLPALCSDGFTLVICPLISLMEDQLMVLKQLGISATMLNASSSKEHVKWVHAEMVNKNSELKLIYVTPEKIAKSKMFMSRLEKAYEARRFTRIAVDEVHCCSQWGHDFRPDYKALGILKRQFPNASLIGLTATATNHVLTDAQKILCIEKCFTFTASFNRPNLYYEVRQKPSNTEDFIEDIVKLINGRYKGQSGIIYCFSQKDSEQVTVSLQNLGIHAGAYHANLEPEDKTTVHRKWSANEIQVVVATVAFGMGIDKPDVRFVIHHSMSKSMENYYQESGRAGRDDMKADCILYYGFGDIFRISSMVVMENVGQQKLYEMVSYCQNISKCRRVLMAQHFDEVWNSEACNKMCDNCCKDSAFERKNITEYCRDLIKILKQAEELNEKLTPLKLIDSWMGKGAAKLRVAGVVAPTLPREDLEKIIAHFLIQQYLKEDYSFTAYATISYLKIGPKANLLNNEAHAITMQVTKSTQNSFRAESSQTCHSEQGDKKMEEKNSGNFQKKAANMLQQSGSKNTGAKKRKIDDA
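50 nM RECQ1T1 preincubated 15 min with compound in Tris pH 8.0 buffer with MgCl2, DTT, Tween-20 and 2.5 ug/ml poly(dI-dC); started with 200 nM TAMRA/BHQ-2 forked duplex and 2 mM ATP. Unwinding read as fluorescence (525/598 nm), two reads 2 h apart.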
GCN5L2 inh: blocks human GCN5L2 histone acetyltransferase. Q92830. GCN5L2 HAT assay, ThioGlo1 CoA-SH fluorescence. Potency, µM (series often up to 58.9 µM), inactives show at the highest dose activity change, negative = inhibition, actives largely listed as inhibitors. hit rate 0.21% among 390,000. AID 504327
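Compounds, pin-transferred from DMSO stocks, meet 20nM GCN5L2 for 15 min before the reaction begins with H3(1-25) peptide (75uM) and acetyl-CoA (70uM). Thiol-reactive ThioGlo1 reports CoA release over 20 min at room temperature.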
L3MBTL1 inh: blocks human L3MBTL1 | Q9Y468 | AlphaScreen L3MBTL1–H3K9me1 peptide binding | Potency, µM (doses to about 57.1 µM), inactives show top-dose activity, negative = inhibition, actives largely listed as inhibitors | hit rate 0.66% among 230,000 | AID 485360; further: nearly all actives have a fitted effect of over 60% in size
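Displacement of a biotinylated histone H3(1-15) peptide monomethylated at Lys9 (75 nM) from L3MBTL1 (50 nM) was measured by AlphaScreen after a 30 min room-temperature compound incubation; cefsulodin titration served as intraplate control.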
The depositor's hits bear a star; i = inactive; ? = inconclusive; . = no result given; [ ] = dose if it differs, or a comment. Many of the other results were omitted from the sample, so hits are more common in it than they were. Unless noted, the call rests on the fitted dose curve; in most records, active means well fitted curve in the direction sought with a large enough effect; inconclusive means small, poorly fitted or top-dose-only effect, or another doubt; inactive means no such curve, though single readings can be large; an effect the other way counts as inactive or inconclusive. Unless noted, on the % scale 0 is the no-effect control and ±100 the full control effect; potency means the concentration at half of the fitted maximal effect.

SMILES | BLM inh | APEX1 inh | JMJD2E inh | RECQ1 inh | GCN5L2 inh | L3MBTL1 inh
O=S1(=O)C2CC3C=CC2(CN1Cc1cccc(F)c1)O3 (centres undefined) | 0% | -1% | . | -1% | . | .
O=C(Nc1ccc(Cl)cc1)c1cncs1 | -2% | 3% | . | . | -18% | .
OC1C=C2CCN3Cc4cc5c(cc4C(C1O)C23)OCO5 (centres undefined) | 7% | 3% | 25µM* | i | -12% | .
COc1ccc2[nH]c(=O)c(C(=O)O)cc2c1 | -2% | -3% | ? | i | -9% | .
O=[N+]([O-])c1cc([N+](=O)[O-])c2cccnc2c1Oc1ccccc1O | 1% | -3% | 22µM* | -1% | -13% | ?
O=C(Nc1ccnc(-c2ccncc2)n1)C1CC1 | -3% | 2% | 7% | 20% | 21% | ?
COc1ccc(C2/C=C\CN(C(=O)C3CCCCC3)C(C)C(=O)N2Cc2ccc(F)cc2)cc1 (centres undefined) | -5% | -7% | . | i | . | .
CC1=C(C(=O)Nc2ccccc2)C(c2ccccc2Cl)n2ncc(C(=O)Nc3cccc(C)c3)c2N1 (centres undefined) | 1% | . | . | . | 1% | .
O=c1c(-c2ccc(F)cc2)nc2cnc(N3CCOCC3)nc2n1C1CC1 | 0% | 3% | . | i | -8% | .
Cn1c(=O)cc2c3c(c(N4CCCCC4)ccc31)C(=O)c1ccccc1-2 | -3% | -6% | -1% | -17% | 1% | ?
Cn1cc(/C=C2\SC(=S)N(NC(=O)c3ccccc3)C2=O)c2ccccc21 | -8% | -4% | 1% | 32µM* | -1% | -7%
Cc1nnc(N=c2ssnc2Cl)o1 | . | -6% | . | . | 2.8µM* | -4%
CCOc1ccc(S(=O)(=O)Nc2nc3ccccc3nc2-n2ccc(=NC(=O)c3cccs3)cc2)cc1 | -6% | 0% | ? | -2% | ? | 2%
COc1ccc(C(=O)NNC(=S)NC(=O)c2ccco2)cc1 | -3% | 3% | -77% | ? | -9% | 2%
O=C(COc1ccc(S(=O)(=O)N2CCCC2)cc1Cl)NCc1cccnc1 | -5% | 11% | . | . | 1% | .
CCNc1nc(NCC)n2c(SCC(=O)Nc3ccc(Br)cc3F)nnc2n1 | . | ? | . | . | -14% | -9%
CC(C)CCCC(C)CCCC(C)CCCC(C)C(=O)O (centres undefined) | ? | -1% | . | -11% | 11µM* | .
CN1CCN(/N=C/c2nc(-c3cccc([N+](=O)[O-])c3)n3ccccc23)CC1 | -9% | ? | -10% | -5% | -4% | -11%
O=C1ON=C(c2ccccc2)/C1=C/c1ccc(-c2ccccc2[N+](=O)[O-])o1 | -27% | -6% | ? | ? | 20µM* | ?
Cc1ccc(O)c(N=Cc2sc3ccccc3c2Cl)c1 | -3% | 17% | 25µM* | -5% | -2% | 0%
O=C(N/N=C/c1cc([N+](=O)[O-])ccc1O)c1ccncc1 | -4% | 18% | 10µM* | 12% | -13% | ?
O=C(O)C1C2C=CC(C2)C1C(=O)NCc1ccco1 (centres undefined) | -3% | -4% | -12% | -6% | -18% | 0%[11.4 µM]
O=C(Nc1ccc(F)cc1)c1oc2ccccc2c1NC(=O)C12CC3CC(CC(C3)C1)C2 | -5% | . | . | . | 2% | .
CCCCCC(=O)Cc1cc(O)cc2c1C(=O)Oc1cc(O)c(C(=O)O)c(CCCCC)c1O2 | ? | 6% | ? | 16µM* | -24% | .
COc1ccccc1NC(=S)NNC(=O)c1nn(C)cc1Cl | 1% | -9% | 10µM* | -1% | 0% | 7%
SMILES | BLM inh | APEX1 inh | JMJD2E inh | RECQ1 inh | GCN5L2 inh | L3MBTL1 inh
Cc1cc(/C=C2/NC(=O)N(c3ccccc3)C2=O)c(C)n1C(C)C | -6% | 5% | 22µM* | -5% | -3% | -17%
C/C1=C2N=C(/C=C3N=C(/C(C)=C4\[N-]C(C)(C5N=C1C(C)(CCC(=O)NCC(C)OP(=O)([O-])O[C@H]1C(O)C(n6cnc7cc(C)c(C)cc76)O[C@@H]1CO)C5CC(N)=O)C(C)(CC(N)=O)C4CCC(N)=O)C(C)(CC(N)=O)C\3CCC(N)=O)C(C)(C)C/2CCC(N)=O.[CH2-]C1OC(n2cnc3c(N)ncnc32)C(O)C1O.[Co] (some centres undefined) | ? | . | 14µM* | i | 23% | .
COc1ccc(C(=O)c2cn(CC(=O)Nc3ccc4c(c3)OCCO4)c3ccc(OC)cc3c2=O)cc1 | 10µM* | . | . | . | -4% | .
COc1cc([N+](=O)[O-])cc(/C=N/NC(=O)c2cncc(Br)c2)c1O | -11% | 6% | 14µM* | -5% | -8% | ?
CCOC(=O)C(=Cc1ccc(-n2ccnc2)cc1)C(=O)OCC | -5% | -4% | 11µM* | -5% | 0% | .
COc1cc([N+](=O)[O-])cc(/C=N/NC(=O)c2cc(C)nc3ccccc23)c1O | -5% | -5% | 25µM* | -12% | -6% | ?
O=C(N/N=C/c1cc([N+](=O)[O-])ccc1O)c1ccc2c(c1)OCCO2 | -2% | 2% | 25µM* | 6% | -13% | 4%
CCc1ccc(-c2nc(SCC(=O)NCCOC)c(-c3ccc(C)cc3)[nH]2)cc1 | 0% | . | . | . | -11% | .
COc1ccc(NCc2ccc([N+](=O)[O-])s2)c(OC)c1 | -3% | ? | 10µM* | -6% | -5% | ?
Cc1c(O)ccc2c(CC(=O)N[C@@H](Cc3ccc(O)cc3)C(=O)O)cc(=O)oc12 | -1% | 50% | . | . | -9% | .
COc1cc(C(=O)Nc2ccc(N3CCOCC3)cc2)ccc1OCc1c(C)noc1C | -1% | -3% | 10% | -6% | -9% | 2%
CN1CCN(Cc2cc(COCc3ccccc3)c3cccnc3c2O)CC1 | -10% | -1% | 8.9µM* | -4% | -4% | 14µM*
C[C@@H]1O[C@H]2C3=C(C(=O)[C@H]4O[C@@H]4[C@H]3O)[C@@H]1[C@@H]1[C@@H](C)OC=C3[C@H](O)[C@H]4O[C@@H]4/C(=N\OCc4ccccc4)[C@]312 | 0%[12.4 µM] | 14%[12.4 µM] | . | -1%[11.5 µM] | . | .
O=C(Cn1c(=O)n(-c2ccccc2Cl)c(=O)c2sc3ccccc3c21)NC1CCCCC1 | -1% | . | . | . | -8% | .
CNc1ccc([N+](=O)[O-])cc1 | . | 25% | . | 11µM* | 0% | 1%
CCOC(=O)Cc1cc(=O)n2[nH]c(-c3ccccc3)c(-c3ccccc3)c2n1 | -18% | 10% | ? | -6% | -7% | 7%[11.4 µM]
